# Values quoted from earlier work, collected in PubChem BioAssay AID977611.
# Where a name gives a salt, the structure may show the parent alone. The campaign covered roughly 3,900 compounds. About 3,900 (100%) were called active. No cut-off is given here; in the data, nearly all actives have Kd up to about 4200 µM. So high a share suggests a set chosen from earlier hits. The list shows a part of the results. Numbered stars: 1 amine (or outer) side, 2 acyl side, 3 side chain; on linkers, the order of the positions; unused ones are H or OH. Starred links: 1 amine or outer side, 2 acyl side, 3 side chain; linkers in the order of their positions; H or OH if unused. Non-standard residues stand in square brackets, D forms with d. Square brackets hold non-standard residues; d marks the D form. Residues, ends and D or L forms follow the SMILES beside them. Peptide text beside a SMILES is read from it. * marks the point of attachment. X1 = O=C([C@H](Cc1ccc(O[P+](O)(O)O)cc1)N[*:1])[*:2]; Orn(CH(NH2)2) = NC(N)NCCC[C@H](N)C(=O)O; Tfa = O=C(C(F)(F)F)*
# Test: PubChem AID 977611
# Conditions: PDB protein-ligand complexes, literature Kd
compound,measurement,setting,value
O=C(O)C1(O)C[C@@H](O)C(O)[C@H](O)C1 (some centres undefined),Kd,"protein: 3-dehydroquinate dehydratase (K170M mutation), PDB entry 4iuo",230 µM (active)
same,Kd,"protein: 3-dehydroquinate dehydratase, PDB entry 4gui",230 µM (active)
OC[C@H]1O[C@@H](Oc2ccc3c(c2)Oc2cc(O)ccc2N3)[C@H](O)[C@@H](O)[C@H]1O,Kd,"protein: PA-I galactophilic lectin, PDB entry 4lk7",9.1 µM (active)
CC(C)(C)OC(=O)N1CC(NC2NC(=O)c3cccnc3N2)C1 (centres undefined),Kd,"protein: PLASMINOGEN ACTIVATOR INHIBITOR 1, PDB entry 4aqh",0.29 µM (active)
Cc1nn(C)c2sc(C(=O)O)cc12,Kd,"protein: Pantothenate synthetase (T2A, E77G mutation), PDB entry 4fzj",700 µM (active)
CC(C)[C@H](NC(=O)[C@H](C)NC(=O)[C@@H](N)CCCNC(N)N)C(=O)N[C@@H](CCC(=O)O)C(=O)N[C@@H](CC(N)=O)C(=O)N[C@@H](CCC(N)=O)C(=O)N[C@@H](Cc1ccc(O[P+](O)(O)O)cc1)C(=O)N[C@@H](CO)C(=O)N[C@@H](Cc1ccccc1)C(=O)O (H-[Orn(CH(NH2)2)]AVENQ[X1]SF-OH),Kd,"protein: CBL E3 ubiquitin protein ligase, PDB entry 1yvh",0.043 µM (active)
CC(C)[C@H](NC(=O)[C@@H](NC(=O)[C@@H](NC(=O)[C@H](CO)NC(=O)[C@H](Cc1ccc(O[P+](O)(O)O)cc1)NC(=O)[C@H](CCC(=O)O)NC(=O)[C@@H](NC(=O)[C@@H](NC(=O)[C@@H](N)CO)[C@@H](C)O)C(C)C)[C@@H](C)O)C(C)C)C(=O)N[C@@H](Cc1cnc[nH]1)C(=O)N[C@@H](CO)C(=O)O (H-STVE[X1]STVVHS-OH),Kd,"protein: Suppressor of cytokine signaling 3(SOCS3), PDB entry 2hmh",0.07 µM (active)
CC(C)[C@H](NC(=O)[C@H](CO)NC(=O)[C@H](CCC(=O)O)NC(=O)[C@@H](N)CC(N)=O)C(=O)N[C@@H](CC(=O)O)C(=O)N[C@@H](Cc1ccc(O[P+](O)(O)O)cc1)C(=O)N[C@@H](CCCNC(N)N)C(=O)N[C@@H](C)C(=O)O (H-NESVD[X1][Orn(CH(NH2)2)]A-OH),Kd,"protein: E3 ubiquitin-protein ligase CBL, PDB entry 3bux",2.36 µM (active)
H-AASFIDAKKMP-OH,Kd,"protein: coatomer alpha subunit, PDB entry 4j8g",64.5 µM (active)
H-AAIFYLAG-OH,Kd,"protein: HIV-1 protease, PDB entry 2nxd",2.2 µM (active)
H-ADLIAYFKAATKF-OH,Kd,"protein: T cell receptor (TCR), PDB entry 1r5w",2.9 µM (active)
CC(C)C[C@H](NC(=O)[C@H](CC(C)C)NC(=O)[C@H](CCCCN)NC(=O)[C@H](CCCNC(N)N)NC(=O)[C@H](C)NC(=O)[C@@H]1CCCN1C(=O)[C@H](CC(=O)O)NC(=O)[C@H](Cc1ccc(O)cc1)NC(=O)[C@H](C)N)C(=O)O (H-AYDPA[Orn(CH(NH2)2)]KLL-OH),Kd,"protein: ALIX Bro1-V domains (KK268, 269YY mutant), PDB entry 2xs8",24.5 µM (active)
H-TIYNTTLKY-NH2,Kd,"protein: anti-human cytomegalovirus antibody 8f9, PDB entry 3eyf",0.094 µM (active)
H-ADLIAYPKAATKF-OH,Kd,"protein: T cell receptor (TCR), PDB entry 1r5v",33 µM (active)
CC[C@H](C)[C@H](NC(=O)[C@H](Cc1c[nH]c2ccccc12)NC(=O)[C@H](CCC(=O)O)NC(=O)[C@H](CC(N)=O)NC(=O)[C@@H](N)CO)C(=O)N[C@@H](CCC(N)=O)C(=O)N1CCC[C@H]1C(=O)N[C@@H](CCCNC(N)N)C(=O)N[C@@H](CC(C)C)C(=O)N1CCC[C@H]1C(=O)N[C@H](C=O)CCC(N)=O (H-SNEWIQP[Orn(CH(NH2)2)]LPQ-aldehyde),Kd,"protein: Ephrin type-B receptor 2, PDB entry 2qbx",6 µM (active)
CC[C@H](C)[C@H](NC(=O)[C@@H](NC(=O)[C@H](CO)NC(=O)[C@@H](NC(=O)[C@H](CCCCNC(C)=O)NC(=O)[C@H](Cc1c[nH]c2ccccc12)NC(=O)[C@H](CCCN=C(N)N)NC(=O)[C@H](CO)NC(=O)[C@H](CC(N)=O)NC(=O)[C@H](C)N)[C@@H](C)O)[C@@H](C)CC)C(=O)O,Kd,"protein: Golgi-associated PDZ and coiled-coil motif-containing protein CAL PDZ (CALP) domain, PDB entry 4nmq",32.3 µM (active)
CC[C@H](C)[C@H](NC(=O)[C@@H](NC(=O)[C@H](CO)NC(=O)[C@@H](NC(=O)[C@@H]1CCCN1C(=O)[C@H](CCCCNC(C)=O)NC(=O)[C@H](CCCN=C(N)N)NC(=O)[C@H](CO)NC(=O)[C@H](CC(N)=O)NC(=O)[C@H](C)N)[C@@H](C)O)[C@@H](C)CC)C(=O)O,Kd,"protein: Golgi-associated PDZ and coiled-coil motif-containing protein CAL PDZ (CALP) domain, PDB entry 4nmr",298 µM (active)
CC[C@H](C)[C@H](NC(=O)[C@H](CCCCNC(=O)C(F)(F)F)NC(=O)[C@H](CO)NC(=O)[C@@H](NC(=O)[C@@H]1CCCN1C(=O)[C@H](Cc1c[nH]c2ccccc12)NC(=O)[C@@H](N)CCCN=C(N)N)[C@@H](C)O)C(=O)O (H-RWPTSK(Tfa)I-OH),Kd,"protein: Golgi-associated PDZ and coiled-coil motif-containing protein CAL PDZ (CALP) domain, PDB entry 4nmt",14.1 µM (active)
CC[C@H](C)[C@H](NC(=O)[C@@H](NC(=O)[C@H](CO)NC(=O)[C@@H](NC(=O)[C@@H]1CCCN1C(=O)[C@H](Cc1c[nH]c2ccccc12)NC(=O)[C@H](CCCNC(N)N)NC(=O)[C@H](CO)NC(=O)[C@H](CC(N)=O)NC(=O)[C@H](C)N)[C@@H](C)O)[C@@H](C)CC)C(=O)O,Kd,"protein: Golgi-associated PDZ and coiled-coil motif-containing protein, PDB entry 4e34",0.97 µM (active)
H-RWPTSK(Ac)I-OH,Kd,"protein: Golgi-associated PDZ and coiled-coil motif-containing protein CAL PDZ (CALP) domain, PDB entry 4nmo",14.9 µM (active)
C[C@@H](O)[C@@H](C=O)[C@H]1CC(S)=C(C(=O)O)N1,Kd,"protein: Probable L,D-transpeptidase LdtA, PDB entry 4jmx",0.0621 µM (active)
CC1=C(/C=C/C(C)=C/C=C/C(C)=C/CO)C(C)(C)CCC1,Kd,"protein: bovine beta-lactoglobulin, PDB entry 1gx8",0.43 µM (active)
C/C=C(C)/C=C/C=C(C)/C=C/C1=C(C)CCCC1(C)C,Kd,"protein: Cellular retinoic acid-binding protein 2 (R111K, R132L, Y134F, T54V, R59W mutation), PDB entry 4i9s",0.162 µM (active)
same,Kd,"protein: Cellular retinoic acid-binding protein 2 (R111K, R132L, Y134F, T54V, R59W, A32W mutation), PDB entry 4i9r",0.112 µM (active)
